# GALR2 agonist: agonists of human galanin receptor 2 (GALR2) | activation, % (test concentration not listed) | GALR2-expressing cells, agonist activation read-out | AID 803 | actives 0.48% (n = 140,000); in the data active means activation above about 5%, passing the limit was not always enough;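 further: 0% = vehicle buffer wells and 100% = reference agonist at full effect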
# S1P2 agonist: activates the human S1P2 receptor | S1P2-expressing cell line, agonist reporter read-out | activation, % at 4.5 µM | actives 0.46% (n = 97,000) | AID 729; in the data active means activation above about 16%;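 further: 0% = vehicle low control and 100% = maximal reference agonist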
# GALR2 antag: antagonists of human galanin receptor 2 (GALR2); inhibition, % at 4 µM; AID 828; actives 0.39% (n = 140,000); O43603; GALR2-expressing cells, antagonist mode;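 further: cells stimulated with galanin 1-16 at roughly its EC80; 0% = agonist challenge control and 100% = basal control without agonist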
# S1P2 blocker: blocks the human S1P2 receptor. inhibition, % at 5 µM. cell-based S1P2 antagonist assay, inhibition at 5 uM. O95136. actives 0.21% (n = 97,000); in the data active means inhibition above about 45%;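 further: CRE beta-lactamase reporter cells expressing human S1P2 stimulated with S1P; 0% = agonist at EC80 alone and 100% = agonist plus reference antagonist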
# FAK blocker: blocks human focal adhesion kinase activity. inhibition, %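 (tested at 7 µM)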. biochemical FAK kinase activity assay. AID 727. Q05397. actives 0.84% (n = 97,000); in the data active means inhibition above about 19%;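 further: 0% = DMSO and 100% = reference compound high control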
# sdo1 growth: sdo1-depleted yeast growth rescue. z-score at 10 µM. S. cerevisiae sdo1-depleted JHY4D growth rescue, OD600 30 h; active compounds read high; pdr5 snq2 efflux-pump mutant strain. actives 0.21% (n = 140,000);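 active means z-score above 3 at both the 24 hr and the 30 hr optical density reads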;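 further: z-score against mean and SD of all compound wells on the same plate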
# GALR2 ant conf: GALR2 (human) antagonism confirmed; shares compounds with GALR2 antag; AID 866; inhibition, % at 4 µM; actives 60% (n = 480); GALR2-expressing cells, antagonist mode, inhibition;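 further: cells stimulated with galanin at about its EC80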
# BLA inhib ctr: counter-screen for GALR2 antagonists: beta-lactamase reporter inhibitors | shares compounds with GALR2 antag | CHO NFAT-BLA reporter, beta-lactamase FRET, thapsigargin-stimulated | inhibition, % at 4.2 µM | actives 36% (n = 480) | AID 867;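 active means inhibition above the mean inhibition across tested compounds plus 3 SD, cut at about 27% in these data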;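 further: 0% = 500 nM thapsigargin stimulated wells and 100% = unstimulated BSA only wells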
# * = called active by the depositor; x = no result shown. Hits are enriched below; roughly 1.9% of the tested compounds scored in any of these assays. Unless noted, no stated cut-off is given here; in the data, active means inhibition above about 27%; inactive means the rest.
SMILES,GALR2 agonist,S1P2 agonist,GALR2 antag,S1P2 blocker,FAK blocker,sdo1 growth,GALR2 ant conf,BLA inhib ctr
CS(=O)(=O)c1nc(-c2ccco2)cc(C(F)(F)F)n1,2.9,-8.4,27.0*,23.8,4.2,-1.02,52.9*,43.5*
COc1ccc(C(=O)N2CC3(CC(c4ccc(Cl)cc4)=NO3)C[C@H]2C(=O)NCC(N)=O)cc1 (stereo not given in full),-2.0,-6.2,-7.9,2.5,11.8,1.18,x,x
COCCCn1c(SCC(=O)Nc2nnc(C)s2)nnc1-c1ccoc1C,-2.7,-6.8,-9.7,4.5,-0.9,0.55,x,x
CC(C)OC(=O)CSc1nc2ccccc2s1,-2.5,-3.5,33.7*,-24.2,1.7,0.02,6.3,15.5
C=CCSC(=C(C#N)C#N)c1cc2c([nH]1)CCCC2,-1.4,-5.0,30.6*,8.2,1.4,-1.92,27.0*,17.2
CCSc1nnc(NC(=O)C(CC)(C(F)(F)F)C(F)(F)F)s1,-2.3,-0.5,28.0*,-3.4,0.7,-0.35,2.3,-1.7
Cc1ccc(-c2noc(CN(C(=O)C34CC5CC(CC(C5)C3)C4)C(C)C)n2)cc1,-2.6,-3.9,-2.3,-3.0,1.9,-0.67,x,x
COc1ccc(-c2nc3c(c(=O)n(C)c(=O)n3C)n2CC2CC(c3ccccc3)=NO2)cc1OC (stereo not given),-3.9,-2.3,4.5,5.2,-1.4,x,x,x
c1ccc2[nH]c(SN3CCOCC3)nc2c1,-1.4,-5.9,5.3,1.8,-0.5,0.95,x,x
C/C(=N\Nc1ccc(C(F)(F)F)cc1[N+](=O)[O-])C1CC1,1.0,x,-10.1,x,x,-0.74,x,x
CCOc1ccc(C(=O)NCc2ccccc2OC)cc1,-1.1,x,5.8,x,x,1.14,x,x
CCCn1c(CC)nc([N+](=O)[O-])c1S(=O)(=O)c1ccccc1,-2.2,-7.4,23.7,36.3,-3.5,0.82,x,x
CNC(=O)c1cc2cc(OC)ccc2oc1=O,-2.1,-3.3,-0.8,-27.9,0.6,0.41,x,x
CC(C)NC(=O)CSc1nncn1-c1ccccc1,-1.4,x,27.2*,x,x,0.57,11.9,10.4
COc1ccc(C(=O)/C(=C\c2ccco2)N2C=CC=CC2=C(C#N)C#N)cc1,-1.4,1.7,41.7*,40.4,6.1,-1.33,51.6*,49.4*
COc1ccc(N2CC(C(=O)Nc3ccccc3C(=O)NCc3ccco3)CC2=O)cc1 (stereo not given),0.2,-3.1,-7.8,19.0,1.7,-0.65,x,x
Cc1[nH]c2ccccc2c1/C=N/NC(=O)c1cc(-c2cccs2)[nH]n1,-0.8,x,28.4*,x,x,-0.15,19.7,5.0
COc1ccc(Nc2nc(N3CCCC3)c3ccccc3n2)cc1,0.6,x,29.7*,x,x,-0.49,35.6*,13.8
CCN(CC)c1ccc(C(=O)N/N=C(\C)c2ccc(O)cc2)cc1,-3.2,x,30.3*,x,x,0.43,23.5,7.0
Cc1ccc(C(=O)N/C(=C/c2cccs2)C(=O)NCc2ccco2)cc1,-0.9,x,27.0*,x,x,-0.36,6.1,-2.5
Cc1c(Cl)cnc(NC(=O)COC(=O)c2cccc(S(=O)(=O)N3c4ccccc4CC3C)c2)c1Cl (stereo not given),-0.8,x,-1.1,x,x,-0.08,x,x
N#C/C(=N\Nc1ccccc1Cl)C(=O)c1ccccc1,-1.1,-7.1,8.5,-20.6,-2.2,-1.59,x,x
O=C(COC(=O)Cn1c(C(F)(F)F)nc2ccccc21)Nc1ccc2c(c1)OCCO2,-0.6,-1.7,1.4,-15.9,1.0,-0.45,x,x
Cc1sc2ncnc(NCc3ccccc3)c2c1C,-0.7,-7.5,29.4*,31.9,8.0,-2,20.0,13.7
CCCC(=O)NCCc1nc2cc([N+](=O)[O-])ccc2n1C,0.2,x,3.2,x,x,0.32,x,x
SMILES,GALR2 agonist,S1P2 agonist,GALR2 antag,S1P2 blocker,FAK blocker,sdo1 growth,GALR2 ant conf,BLA inhib ctr
CC1=C(CC(=O)c2ccc(Cl)cc2)C(=O)c2ccccc2C1=O,-2.7,-4.1,-2.5,18.2,14.7,-0.75,x,x
CC(NC(=O)Cn1ncc(Cl)c(Cl)c1=O)C12CC3CC(CC(C3)C1)C2 (stereo not given),-0.7,x,57.0*,x,x,-0.62,72.2*,73.9*
Cc1ccsc1/C=N/Nc1nc2ccccc2[nH]1,-1.4,x,32.5*,x,x,-0.82,38.4*,11.6
CC[C@@H]1C=C(C)C[C@H](C)C[C@H](OC)[C@H]2O[C@@](O)(C(=O)C(=O)N3CCCC[C@H]3C(=O)O[C@H](/C(C)=C/[C@@H]3CC[C@@H](O)[C@H](OC)C3)[C@H](C)[C@@H](O)CC1=O)[C@H](C)C[C@@H]2OC,-1.1,x,101.1*,x,x,-0.26,103.1*,103.6*
CCN1/C(=C/c2ccc3cc(C)ccc3[n+]2CC)Sc2ccccc21,-0.1,x,46.2*,x,x,-1.96,47.5*,48.9*
Cc1ccc2nc(Cl)c(/C=N/Nc3nc(C)cc(C)n3)c(=O)n2c1,0.4,x,16.5,x,x,0.21,x,x
Oc1ccccc1N=Nc1nc(-c2ccccc2)c(-c2ccccc2)[nH]1,-1.6,-3.5,29.1*,8.9,5.4,-1.33,33.5*,14.7
Cc1ccc(Nc2nc(-c3c(C)nc4ccccn34)cs2)cc1,-1.5,-3.8,34.0*,23.2,5.5,-0.88,40.1*,59.5*
CSc1ncccc1C(=O)Nc1nc2c(C)cccc2s1,-1.7,x,28.9*,x,x,-0.58,27.5*,13.1
CC(C)Oc1cccc(C(=O)O)c1,-0.1,-3.3,6.3,23.2,5.7,-0.8,x,x
CCN(CC)c1ccc(/C=N/Nc2nc3ccccc3[nH]2)cc1,4.2,x,41.7*,x,x,-1.35,35.1*,22.7
C/C(=N\NC(=O)CSc1nc2ccccc2s1)c1ccco1,-0.3,x,-2.6,x,x,0.97,x,x
O=C(Nc1nc(-c2ccccc2)ns1)c1cccs1,-0.7,-2.9,35.5*,-5.3,-1.4,-1.85,5.1,-4.8
O=C1C=CC(O)(c2cc(=O)c3c(O)cc(O)cc3o2)C=C1,-2.5,x,90.1*,x,x,0.1,82.6*,39.3*
CC(=O)c1c(C)[nH]c(C(=O)COC(=O)c2cc(S(=O)(=O)N(C)c3ccccc3)ccc2Cl)c1C,-1.2,x,28.0*,x,x,-0.49,13.5,1.5
O=C(NCCOC(=O)C1COc2ccccc2O1)c1cccnc1 (stereo not given),-1.9,-1.8,-7.7,0.5,4.5,0.1,x,x
CC1CCCN(C(=O)c2cc(F)c(F)cc2Cl)C1 (stereo not given),-2.0,-2.1,-3.3,2.2,-0.3,0.54,x,x
CC1(C)CC(=O)c2cc(OCC(=O)NCCN3CCOCC3)ccc2O1,-1.5,-7.5,-10.0,-4.1,-0.7,0.8,x,x
O=C(OCn1ncc(Cl)c(Cl)c1=O)c1ccc(C(F)(F)F)cc1,-3.5,-10.1,34.3*,23.8,5.1,-1.42,43.5*,11.9
Cc1cc(C)cc(NC(=S)NCCc2ccc(S(N)(=O)=O)cc2)c1,-1.7,x,3.5,x,x,2.01,x,x
Cc1cc(C)cc(N(CCC#N)C(=O)CSc2nc3nc(C)cc(C)n3n2)c1,0.1,-2.5,-2.7,-24.7,2.9,2,x,x
O=C(Nc1nc(-c2ccc(Cl)s2)cs1)c1cccs1,-1.4,x,5.3,x,x,-2.25,x,x

# Screening results: PubChem, several laboratories
